Assay results from the supplement of paper PMC9023506.
Where a name gives a salt, the structure may show the parent alone.

Test system: Danio rerio larvae (5 dpf)
Experiment: habituation to 1-s acoustic pulses, difference vs DMSO (percentage points (treated minus DMSO)); higher = more of the behaviour than the DMSO vehicle control
Settings: 10 µM; exposure time: 3 h pre-incubation + 3 h imaging
How it was run: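 Five-days-post-fertilisation wild-type zebrafish larvae were held in 96-well ProxiPlates and exposed to each library drug at a final 10 µM, diluted 1000× from DMSO stocks into egg water, with 48 larvae per drug. Exposure lasted 3 h before and 3 h during imaging at 28.5 °C, with images taken every 6 s across a 3-h program of rest, moving coloured lines and acoustic pulses. An ImageJ macro scored movement and upper-half location, and each behaviour score is the treated-group mean minus the vehicle-group mean, expressed in percentage points.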

SMILES	habituation to 1-s acoustic pulses
CN[C@H]1CC[C@@H](c2ccc(Cl)c(Cl)c2)c2ccccc21 [Sertraline hydrochloride]	-2.9
O=C1CCc2ccc(OCCCCN3CCN(c4cccc(Cl)c4Cl)CC3)cc2N1 [Aripiprazole]	-5.72
O=C(O)c1cc(/N=N/c2ccc(S(=O)(=O)Nc3ccccn3)cc2)ccc1O [Sulfasalazine]	0.389
CNC(=O)c1cc(Oc2ccc(NC(=O)Nc3ccc(Cl)c(C(F)(F)F)c3)cc2)ccn1 [Sorafenib]	-8.29
COc1cc(Nc2c(C#N)cnc3cc(OCCCN4CCN(C)CC4)c(OC)cc23)c(Cl)cc1Cl [Bosutinib]	0.4
OCc1cc(C(O)CNCCCCCCOCCCCc2ccccc2)ccc1O (stereo not given) [Salmeterol xinafoate]	0.0601
CC(C)(C(=O)c1cccnc1)c1cccnc1 [Metyrapone]	-0.218
CC(CCc1ccc(O)cc1)NCCc1ccc(O)c(O)c1 (stereo not given) [Dobutamine hydrochloride]	1.34
COc1ccc(-c2ccc3cc(C(=O)O)ccc3c2)cc1C12CC3CC(CC(C3)C1)C2 [Adapalene]	2.52
CCOc1ccccc1OCCN[C@H](C)Cc1ccc(OC)c(S(N)(=O)=O)c1 [Tamsulosin hydrochloride]	-0.195
